What all share (experiment): NCI-60 one-dose screen, 48 h (100 = growth as untreated, 0 = no growth, -100 = all killed)
Common to all, as to details: 10 µM unless noted

Assay [1] concerns DU-145 prostate.
For assay [2], the system named is K-562 leukemia.
In assay [3] the test system is MALME-3M melanoma.
Assay [4] concerns MDA-MB-231 breast.
Assay [5] has as its system RXF 393 renal.
Assay [6] has as its system SF-268 CNS.
Assay [7] deals with SF-295 CNS.
Assay [8] deals with SF-539 CNS.
Assay [9] deals with UACC-257 melanoma.
In assay [10] the test system is M14 melanoma.

Growth data for 27 molecules are collected here from PubChem BioAssay (NCI).

The panel holds about 83,000 compounds, 20% with a hit somewhere; the sample as a whole holds those more often.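 Growth was measured after 48 h exposure to one concentration of compound in 96-well plates. Values under 10 count as active.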 A number with no mark means an inactive call. The source made the active and inactive calls.

On to `O=C(CCc1nnc2sc(/C=C\c3ccccc3)nn12)c1nc2ccccc2[nH]1`, for which the growth in [1] was 98%; in assay [2], 2.17% (active); in [3], 93.8%; in assay [4], 83%; in [5] it was 108%; in [6], 107%. Besides, the growth was 83.8% in assay [7], 65.9% in [8], 94.9% in assay [9] and 90.7% in [10].

On to `O=C1/C(=C/c2ccccc2F)CNC/C1=C\c1ccccc1F`, for which the growth is -11.6% (active) in assay [1]; 5.7% (active) in assay [2]; -9.46% (active) in [3]; -2.14% (active) in assay [4]; -86.2% (active) in [5]; -11.4% (active) in [6]. Besides, the growth in assay [7] was -17.3% (active); in [8], -33% (active); in assay [9], -46.1% (active); in assay [10] it was -47.3% (active).

As to `O=C1OCC2=C1C(c1ccc3c(c1)OCO3)CC(=O)N2c1cccc(Cl)c1` (centres undefined), the growth was 107% in assay [1]; 102% in assay [2]; 88.4% in assay [3]; 101% in [4]; 96.5% in assay [5]; 110% in assay [6]. The growth was 96% in assay [7], 104% in assay [8], 104% in assay [9] and 121% in [10].

For the molecule `O=C(N/N=C/c1ccc(OC(F)F)c(OC2CCCC2)c1)c1cnn2c1NC(c1ccccc1)C2` (centres undefined), the growth in assay [1] was 85.7%; in assay [2] it was 38.6%; in [3], 108%; in [4], 81.9%; in [5] it was 76.9%; in assay [6], 64.2%. The growth in assay [7] was 80.3%; in [8], 81%; in assay [9] it was 88.2%; in [10], 82.9%.

For the molecule `C=C1CC[C@@H]2[C@@](C)(CCC[C@]2(C)C(=O)O)[C@@H]1CC[C@H](CO)CCO`, the growth in assay [1] is 112%; in assay [2] it was 106%; in [3], 93.8%; in assay [4], 105%; in assay [5], 118%; in [6], 99.8%. For the same molecule, the growth is 103% in assay [7], 105% in assay [8], 109% in assay [9] and 102% in assay [10].

For `O=C(N/N=C(\CS(=O)(=O)c1ccccc1)c1cc2ccccc2oc1=O)c1ccccc1`, the growth is 111% in assay [1]; 109% in [2]; 110% in [3]; 99.4% in assay [4]; 132% in assay [5]; 99.2% in assay [6]. In addition, the growth is 101% in [7], 103% in assay [8], 94.6% in assay [9] and 110% in [10].

Take `Cc1nc(-c2ccccc2)cc2c(O)c(C(=O)N/N=C/Cc3ccccc3)[nH]c(=O)c12`: the growth in assay [1] was 113%; in [2], 76.6%; in assay [3] it was 116%; in [4] it was 113%; in assay [5], 127%; in assay [6], 103%. The growth was 117% in assay [7], 103% in assay [8], 94.5% in [9] and 106% in [10].

As to `O=c1ccc2ccccc2o1`, the growth in assay [1] is 112%; in assay [2], 112%; in [3] it was 110%; in [4] it was 100%; in assay [5] it was 116%; in [6] it was 102%. Moreover, the growth in [7] was 97.7%; in assay [8] it was 102%; in assay [9], 101%; in assay [10], 104%.

In the case of `COc1cccc2c(=O)c3c(sc12)c(NCCN(C)C)nc1ccccc13`, the growth in assay [1] is 3.35% (active); in [2], -60.5% (active); in [3] it was 36.7%; in assay [4], 12.3%; in assay [5], 3.02% (active); in [6] it was 20.7%. Also, the growth in [7] was 36%; in assay [8], 22.5%; in assay [9], 29.3%.

For `CN1CCN(C)c2cncc(Br)c2C1=O`, the growth is 114% in assay [1]; 102% in [2]; 99.3% in [3]; 106% in assay [4]; 105% in assay [5]; 102% in assay [6]. The growth in assay [7] was -85% (active); in assay [8] it was 109%; in assay [9], 90.3%.

As to `O=C1CCC(N2Cc3c(C#CCCCNC(=O)c4cc5c(o4)C(=O)c4ccccc4C5=O)cccc3C2=O)C(=O)N1` (centres undefined), the growth in assay [1] was -98.1% (active); in assay [2], 16.2%; in [3], -97.6% (active); in assay [4], -2.23% (active); in assay [5] it was -15.4% (active); in assay [6], -10.1% (active). Further, the growth in assay [7] is -87% (active); in [8], -94.2% (active); in assay [9], -79% (active); in assay [10], -87.8% (active).

`O=C(c1ccc2ncc(-c3nc(NC4CC4)ncc3F)n2c1)N1CCOCC1`: the growth was 11.3% in assay [1]; 73.6% in [2]; 71.2% in [3]; 49.8% in assay [4]; -48.7% (active) in assay [5]; 1.39% (active) in assay [6]. The growth is 19.6% in assay [7], -0.925% (active) in assay [8] and 46.1% in [9].

As for `CCN1CCN(c2nc3ccccc3c3c(=O)c4cc(F)ccc4sc23)CC1`, the growth was 66.4% in assay [1]; 10.2% in assay [2]; 90.9% in assay [3]; 51.8% in [4]; 47.3% in [5]; 53.7% in assay [6]. Further, the growth in [7] was 93.2%; in [8] it was 86%; in assay [9], 78.7%.

In the case of `Cc1c(C)n(CC(O)CNC2CCCCC2C)c2ccccc12` (centres undefined), the growth in [1] was -67.2% (active); in assay [2] it was 4.09% (active); in [3], -64.1% (active); in assay [4], -9.38% (active); in assay [5], -90.2% (active); in assay [6], -42.5% (active). For the same molecule, the growth in assay [7] was -45.7% (active); in assay [8] it was -87.3% (active); in assay [9], -75.8% (active); in assay [10] it was -59.4% (active).

`C=CC(=O)N1CC2(CC(n3nc(-c4ccc(Oc5ccccc5)cc4)c4c(N)ncnc43)C2)C1`: the growth was 11% in assay [1]; 17.7% in assay [2]; 12.7% in [3]; 3.31% (active) in assay [4]; -19.4% (active) in assay [5]; 10.9% in assay [6]. In addition, the growth in [7] was 70.4%; in assay [8] it was 10.1%; in [9] it was 5.54% (active); in assay [10], 14.8%.

As to `COc1cc(CNCCN2C(=O)c3ccc4c5c(ccc(c35)C2=O)C(=O)N(CCNCc2cc(OC)c(OC)c(OC)c2)C4=O)cc(OC)c1OC`, the growth was -56.8% (active) in assay [1]; -4.93% (active) in [2]; -50.5% (active) in assay [3]; -83.9% (active) in assay [4]; -94.9% (active) in assay [5]; -46.8% (active) in assay [6]. The growth in assay [7] is -68% (active); in assay [8] it was -84% (active); in [9], -70.9% (active); in assay [10] it was -96.9% (active).

As to `COc1ccc(S(=O)(=O)c2ccc(C(N)=O)cc2)cc1NC(=O)c1[nH]c(C)c2c1CCCCC2=O`, the growth in assay [1] was 82.9%; in assay [2], 46.5%; in assay [3], 70.2%; in [4] it was 28.9%; in [5], 68.6%; in [6], 74.2%. Further, the growth in assay [7] was 49.9%; in assay [8], 48.7%; in assay [9] it was 63.2%.

For `O=C(NCc1ccc(F)cc1)C1CN(c2ccc(Cl)cc2)N(c2ccc(Cl)cc2)C1=O` (centres undefined), the growth is 85.3% in [1]; 23.3% in assay [2]; 60% in [3]; 84.3% in [4]; 65.5% in assay [5]; 65% in assay [6]. Further, the values for the growth in assay [7], in assay [8] and in assay [9] were 42.5%, 87.6% and 76.3%, respectively.

`O=C(N/N=C(\CS(=O)(=O)c1ccccc1)c1cc2cc(Br)ccc2oc1=O)c1ccccc1`: the growth in assay [1] is 105%; in assay [2], 112%; in assay [3], 111%; in assay [4] it was 94.2%; in assay [5], 126%; in assay [6], 98%. In addition, the growth in assay [7] was 98.6%; in assay [8], 101%; in [9], 107%; in [10] it was 106%.

`COc1cc(C(F)(F)F)ccc1-c1cc(-c2ccc(F)cc2)n[nH]1`: the growth in [1] was 95.7%; in [2] it was 97.5%; in [3], 90.8%; in assay [4], 80.2%; in assay [5], 92.4%; in [6], 101%. Besides, the growth in assay [7] is 97.6%; in assay [8], 91.2%; in assay [9], 82.5%; in assay [10] it was 93.1%.

Turning to `C[C@@H](Oc1cc(-c2cnn(C3CC4(CCNCC4)C3)c2)cnc1N)c1c(F)ccc(Cl)c1Cl`, the growth is 37.9% in assay [1]; -19.9% (active) in [2]; -67.6% (active) in [3]; -54% (active) in assay [4]; -31.5% (active) in assay [5]; -24.5% (active) in assay [6]. The growth in [7] was -10.2% (active); in assay [8], -90.7% (active); in assay [9], -89.5% (active); in assay [10] it was -75.5% (active).

As for `Cc1ccccc1-n1nnc(C(=O)Nc2nc(-c3ccccc3)c(-c3ccccc3)s2)c1C`, the growth was 87.6% [50 µM] in assay [1]; 53.5% [50 µM] in [2]; 80% [50 µM] in [3]; 85.3% [50 µM] in assay [4]; 69% [50 µM] in assay [5]; 69.6% [50 µM] in assay [6]. Besides, the growth in assay [7] is 80.6% [50 µM]; in assay [8], 77.1% [50 µM]; in [9], 61.5% [50 µM]; in [10] it was 78.7% [50 µM].

As for `O=C1C(N2CCOCC2)=Cc2cccc3cccc1c23`, the growth was 104% in assay [1]; 30.8% in [2]; 113% in [3]; 106% in assay [4]; 99.3% in [5]; 93.8% in assay [6]. Moreover, the growth in [7] was 112%; in assay [8], 97.5%; in assay [9] it was 101%; in [10] it was 104%.

Turning to `O=C1c2ccccc2C(=O)c2c(Nc3ccc(CCO)cc3)ccc(O)c21`, the growth in assay [1] is 60.7%; in [2], 17.2%; in assay [3] it was 77.2%; in [4], 56.4%; in [5], 74.6%; in [6], 60.4%. In addition, the growth in assay [7] was 50.2%; in [8], 84.8%; in assay [9], 101%; in [10], 80.3%.

Turning to `c1ccc2cc(Cn3c(-c4ccc5ccccc5c4)[n+](Cc4ccc5ccccc5c4)c4ccccc43)ccc2c1`, the growth in assay [1] is -19.2% (active); in assay [2], -45.1% (active); in assay [3] it was -58% (active); in assay [4] it was -72.9% (active); in assay [5], -65% (active); in [6], -83.5% (active). Besides, the growth in assay [7] is -79.1% (active); in assay [8], -75.2% (active); in [9], -38.5% (active); in assay [10], -72.8% (active).

In the case of `COc1cc(C2CC(=O)Nc3c2ccc2ccccc32)cc(Br)c1OC` (centres undefined), the growth in assay [1] was -4.56% (active); in assay [2] it was 6.59% (active); in [3], 27.6%; in assay [4] it was 28.5%; in [5], -1.55% (active); in [6], 42.5%. For the same molecule, the growth is -33.7% (active) in assay [7], 0.195% (active) in [8], 59.7% in assay [9] and -15.3% (active) in [10].

On to `O=c1oc2ccccc2cc1-c1csc(N=Nc2c(O)[nH]c3ccc(Cl)cc23)n1`, for which the growth was 108% in assay [1]; 98.7% in [2]; 105% in assay [3]; 102% in [4]; 129% in assay [5]; 98.4% in assay [6]. Further, the growth was 98.6% in assay [7], 94.5% in assay [8], 80.1% in assay [9] and 111% in assay [10].
